CYP2C19 activ – cytochrome P450 2C19 (human) activation; P33261; recombinant CYP2C19, luciferin-H EGE luminescence; active compounds read high; 0 = fully inhibited enzyme, 1 = untreated enzyme; activation factor at 5 µM; 96,000 tested, under 10 active; AID 1025;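 active means activation factor of at least 2 at 5 µM in the primary screen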
CYP2C9 inhib – inhibitors of human CYP2C9 | inhibition, % at 5 µM | P11712 | 96,000 compounds, 20% hits | CYP2C9 Supersomes, luciferin-H conversion, luminescence;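 active means blocking of liver enzyme CYP2C9 beyond about 50% at 5 µM, limit read from the data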
CYP2C19 inh – inhibitors of human CYP2C19 | P33261 | CYP2C19 Supersomes, luciferin-H EGE luminescence, 30 min | inhibition, % at 5 µM | 96,000 compounds, 21% hits | AID 778;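 active means CYP2C19 inhibition above a set limit at 5 µM in the primary screen, cut at about 50% in these data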
CYP2C9 act – CYP2C9 (human) activation; recombinant CYP2C9, luciferin-H conversion, luminescence; active compounds read high; factor 1 = untreated enzyme, 0 = blocked; P11712; activation factor at 5 µM; AID 1024; 96,000 compounds, 1.4% hits;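 active means activation factor of 2 or more for CYP2C9 at a 5 µM dose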
sEH inhibitor – soluble epoxide hydrolase (human) inhibition | recombinant human sEH enzymatic activity assay | 91,000 compounds, 0.34% hits | inhibition, % at 2 µM | AID 707; in the data active means inhibition above about 80%
Target sequence (P34913 whole entry, looked up): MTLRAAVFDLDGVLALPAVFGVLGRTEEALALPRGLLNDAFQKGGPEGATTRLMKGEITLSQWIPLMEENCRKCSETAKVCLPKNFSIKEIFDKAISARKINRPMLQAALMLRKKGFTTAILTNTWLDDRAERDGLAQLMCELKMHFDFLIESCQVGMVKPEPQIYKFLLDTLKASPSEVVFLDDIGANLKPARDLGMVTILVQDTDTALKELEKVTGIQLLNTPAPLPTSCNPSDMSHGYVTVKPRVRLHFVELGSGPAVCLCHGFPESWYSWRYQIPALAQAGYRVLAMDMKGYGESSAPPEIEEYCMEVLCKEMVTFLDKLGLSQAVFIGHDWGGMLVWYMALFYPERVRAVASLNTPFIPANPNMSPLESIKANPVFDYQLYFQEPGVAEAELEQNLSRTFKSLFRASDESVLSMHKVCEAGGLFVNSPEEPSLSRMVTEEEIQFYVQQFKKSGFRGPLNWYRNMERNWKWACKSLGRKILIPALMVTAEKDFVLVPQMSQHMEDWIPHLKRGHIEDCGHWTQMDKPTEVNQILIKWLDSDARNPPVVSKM
sEH act – increases human soluble epoxide hydrolase activity; purified human sEH enzymatic activity, activator screen; activation, % at 2 µM; 91,000 compounds, 0.04% hits; AID 717; in the data active means activation above about 37%
Of the large screens only hits and unclear results are named; the others gave an inactive call. An excerpt weighted towards active compounds, which were near 27% of everything screened.

O=C(NCC1CCCO1)C1CCCN(Cc2cnn(-c3ccccc3)c2-n2cccc2)C1 (stereo not drawn)	none
Clc1ccc(OCc2nnc(SCc3nc4ccccc4[nH]3)n2Cc2ccco2)cc1	CYP2C9 inhib 62.0
O=C(O)CCCNC(=O)OCc1ccccc1	none
CCOC(=O)N1CCN(S(=O)(=O)c2cc(Br)cc3c2N(C(C)=O)C(C)C3)CC1 (stereo not drawn)	CYP2C19 inh 64.0 (no result: sEH inhibitor, sEH act)
Cc1nc2c(C(=O)NCc3ccc(F)cc3)c[nH]n2c(=O)c1Cl	CYP2C9 inhib 63
O=C(NNC1=C(C(=O)C(F)(F)F)CCC1)c1cccc(O)c1	none (no result: CYP2C19 activ, CYP2C9 inhib, CYP2C19 inh, CYP2C9 act)
CCOC(=O)N1CCN(C(=O)CS(=O)(=O)c2cn(Cc3ccccc3Cl)c3ccccc23)CC1	none
COc1ccc(OC)c(-c2csc(N(Cc3ccco3)C(=O)c3cccs3)n2)c1	CYP2C9 inhib 85, CYP2C19 inh 78
COC(=O)c1cc(S(=O)(=O)N2CCOCC2)c(N2CCOCC2)cc1N1CCOCC1	CYP2C9 inhib 76 (no result: sEH inhibitor, sEH act)
O=C1C2C3C=CC(C3)C2C(=O)N1c1ccc2c(c1)OCO2 (stereo not drawn)	none (no result: sEH inhibitor, sEH act)
O=C(NNC(=S)Nc1ccc(F)cc1)c1ccccc1OC(F)F	CYP2C9 inhib 58
O=C(NCCN1CCN(c2ccccc2F)CC1)C1CCCN(S(=O)(=O)c2cnc[nH]2)C1 (stereo not drawn)	none
CC(C)(C)C(=O)Nc1nnc(CSCc2ccccc2F)s1	CYP2C9 inhib 56, CYP2C19 inh 59
Cc1cccc(NC(=S)NC2CC3CCCC(C2)N3Cc2cccs2)c1 (stereo not drawn)	none
COc1cccc(CNC(=O)c2nnn(-c3ccc(OC(F)(F)F)cc3)c2N)c1	none
CC12CN3CC(C)(CN(C1)C3c1ccc3c(c1)OCO3)C2=O (stereo not drawn)	CYP2C19 inh 53.3
O=C(CCn1c(=O)oc2ccccc21)NCc1ccc2c(c1)OCO2	none (no result: sEH inhibitor, sEH act)
CCC(=O)c1ccc(OCC(O)CN2CCN(S(=O)(=O)N3CCCCC3)CC2)cc1 (stereo not drawn)	CYP2C9 inhib 71.5, CYP2C19 inh 51.9
CNC(=O)CSCc1cnn(-c2ccccc2)c1-n1cccc1	CYP2C19 inh 75.8
Cc1ccc(NC2=CC(=O)OC(C)C2)cc1 (stereo not drawn)	none
Cc1ccc(NC(=O)CNc2ccc(OC(C)C)cc2)cc1	CYP2C9 inhib 70.2
CCOC(=O)C(=O)/C(=C\N(C)C)c1onc(-c2c(F)cccc2Cl)c1C(=O)OC	CYP2C9 inhib 57.8
O=C(NCc1ccncc1)Nc1ccccc1	CYP2C19 inh 54
Cc1ccccc1C(=O)NCCSc1ccccc1	none
Cc1ccc(NC(=O)CN2CC(C)SC2=NC2CCCCC2)cc1 (stereo not drawn)	CYP2C19 inh 82
O=C(NCC(c1cccnc1)N1CCN(c2ccc(F)cc2)CC1)C1CCCCC1 (stereo not drawn)	none
COc1ccc(Cc2noc(COc3ccc(Cl)cc3)n2)cc1	none
COc1ccc(-c2noc(CSc3nc4ccccc4c(=O)n3-c3ccccc3)n2)cc1	none
CCSC1=C(C#N)C2(CCCC2)C(C#N)=C(N)N1	CYP2C9 inhib 95.1, CYP2C19 inh 95.3
CC1=CC(C#N)(C#N)C(C#N)(C#N)C(c2ccccc2)N1 (stereo not drawn)	CYP2C9 inhib 89.6
COc1cc(CNc2ccc3c(c2)CCC3)cc(OC)c1O	none
Cc1ccc(-c2nc(CS(=O)CC(=O)NCc3ccccc3)c(C)o2)cc1 (stereo not drawn)	none (no result: sEH inhibitor, sEH act)
Cc1cc(C)c(S(=O)(=O)N(CC(=O)O)CC(=O)O)c(C)c1	none
CCN(CC)CCNc1nc2cc(OC)c(OC)cc2c2nc(-c3ccccc3)nn12	none
N#Cc1ccc(Oc2cccnc2)cc1C#N	none
CCOC(=O)c1sc2nc(CC(=O)OC)nc(NCCN(CC)CC)c2c1C	none
CCOC(=O)c1ccc(NC(=O)N2CCN(CCc3ccccc3)CC2)cc1	CYP2C9 inhib 66.3
Clc1ccccc1CSc1nnc(-c2ccccn2)n1Cc1ccco1	none
CCN(CC)C(=O)c1cc(-c2ccc(Br)cc2)on1	none
COc1ccc(S(=O)(=O)N(CC(=O)Nc2cc(C)on2)Cc2ccccc2)cc1	CYP2C19 inh 81
Cc1ccc(S(=O)(=O)Nc2nc3ccc(S(=O)(=O)N4CCCC4)cc3s2)cc1	CYP2C9 inhib 98.0
COc1ccccc1C(=O)NCCn1cc(SCC(=O)Nc2nnc(C)s2)c2ccccc21	CYP2C9 inhib 75.9
Cc1ccc(SCc2[nH]nc3c2C(c2ccc(C)o2)C(C#N)=C(N)O3)cc1 (stereo not drawn)	none
N#CC(c1ccc(F)cc1)c1ccc(C(=O)c2ccc(F)cc2)cc1 (stereo not drawn)	CYP2C9 inhib 77.0
CCOc1ccccc1CN1C(=O)c2ccccc2C1C(=O)NCC1CCCO1 (stereo not drawn)	none
COC(=O)c1cc(NCc2ccc3c(c2)OCO3)ccc1N1CCOCC1	CYP2C9 inhib 52, CYP2C19 inh 77 (no result: sEH inhibitor, sEH act)
COC(=O)c1ccc(S(=O)(=O)NCCSc2nnc3c4ccccc4n(C)c3n2)cc1	CYP2C9 inhib 94.6, CYP2C19 inh 67.6 (no result: sEH inhibitor, sEH act)
CCOC(=O)N1CCN(Cc2cc(=O)oc3cc4c(cc23)CCC4)CC1	none
COC(=O)C1=C(C)N(C)C(C)=C(C(=O)OC)C1c1ccsc1	CYP2C9 inhib 91.1, CYP2C19 inh 68.5
N#Cc1cc(-c2ccccc2)nnc1Sc1ccc(Cl)cc1	none
CCOc1ccc(OCC)c(C2C(C#N)=C(N)N(c3cccnc3)C3=C2C(=O)CC(C)(C)C3)c1 (stereo not drawn)	none
O=C(NCC1COc2ccccc2O1)c1ccccc1 (stereo not drawn)	CYP2C19 inh 95
COC(=O)CC1COc2ccccc2N1C(=O)c1ccc(Cl)cc1 (stereo not drawn)	none
CC(C)c1ccccc1NC(=O)c1cccc(NC(=O)c2ccccc2)c1	CYP2C9 inhib 69
O=C(Cn1cnc2ccccc2c1=O)Nc1ccc2c(c1)CCC2	none (no result: sEH inhibitor, sEH act)
COC(=O)CNC(=O)c1c(-c2c(Cl)cccc2Cl)noc1C	CYP2C9 inhib 58.3
COc1ccc2c(=O)c(C(=O)NCCc3ccc(OC)c(OC)c3)c[nH]c2c1	CYP2C9 inhib 54
C#CC(C)(CC)NC(=O)c1cc(OC)c(OC)c(OC)c1 (stereo not drawn)	none
COc1cc(C)nc(N2CCC(C(=O)NC3CCCCC3)CC2)n1	none
Cn1c(Sc2ccccc2Cl)c(C=O)c2ccccc21	none
CCn1c2ccccc2c2nnc(SCC(=O)NC(CC(C)C)C(=O)OC)nc21 (stereo not drawn)	CYP2C19 inh 96.5
COC(=O)C1=C(C)N(CCc2ccc(OC)cc2)C(=O)C1	CYP2C19 inh 78
C=CCNC(=O)c1onc(CSc2cccc(Cl)c2)c1C(=O)O	CYP2C9 inhib 68
Cc1ccc(S(=O)(=O)N/N=C/c2ccc(OS(=O)(=O)c3ccc(C)c([N+](=O)[O-])c3)cc2)cc1	CYP2C9 inhib 91
CS(=O)(=O)N(CC(=O)Nc1ccc2c(c1)OCCO2)Cc1ccccc1	none

Screens deposited in PubChem by several laboratories.
